# Screens from PubChem BioAssay.
# Most compounds without a hit are left out; they make up all but 4% or so of the library.
# Rv3671c protease – Rv3671c serine protease inhibitors, primary screen, biochemical, fluorescence polarization, M. tuberculosis H37Rv | P9WHR9 | inhibition, % at 5.96 µM | hit rate 0.048% among 320,000; in the data active means inhibition above about 38%;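 further: extracellular domain of Rv3671c used as enzyme; 0% = enzyme with DMSO and 100% = no enzyme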
# Mtb FBA inh – Mtb FBA enzyme inhibitors, primary screen, biochemical, fluorescence, strain H37Rv; Fructose-bisphosphate aldolase (Mycobacterium tuberculosis (strain ATCC 25618 / H37Rv)), …; purified M. tuberculosis FBA, fluorescence read-out; inhibition, % at 1 µM; hit rate 2.3% among 360,000; AID 588726, 2011;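 further: 0% = vehicle and 100% = reference inhibitor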
# Mtb UGM inh – M. tuberculosis UGM enzyme inhibitors, primary screen, biochemical, fluorescence polarization, single point. purified UGM, fluorescence polarization probe displacement. inhibition, % at 10 µM. hit rate 0.06% among 320,000; in the data active means inhibition above about 10%, passing the limit was not always enough
# RecA splice inh – Mtb RecA intein splicing inhibitors, primary screen, biochemical, fluorescence, HTS | AID 2221, 2009 | cell-free RecA intein splicing | inhibition, % (no concentration beside the values) | hit rate 0.75% among 290,000 | Protein RecA (Mycobacterium tuberculosis (strain ATCC 25618 / H37Rv)), P9WHJ3; in the data active means inhibition above about 30%;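 further: 0% = vehicle wells and 100% = reference inhibitor control wells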
# Target sequence (P9WHJ3 whole entry, looked up, canonical isoform): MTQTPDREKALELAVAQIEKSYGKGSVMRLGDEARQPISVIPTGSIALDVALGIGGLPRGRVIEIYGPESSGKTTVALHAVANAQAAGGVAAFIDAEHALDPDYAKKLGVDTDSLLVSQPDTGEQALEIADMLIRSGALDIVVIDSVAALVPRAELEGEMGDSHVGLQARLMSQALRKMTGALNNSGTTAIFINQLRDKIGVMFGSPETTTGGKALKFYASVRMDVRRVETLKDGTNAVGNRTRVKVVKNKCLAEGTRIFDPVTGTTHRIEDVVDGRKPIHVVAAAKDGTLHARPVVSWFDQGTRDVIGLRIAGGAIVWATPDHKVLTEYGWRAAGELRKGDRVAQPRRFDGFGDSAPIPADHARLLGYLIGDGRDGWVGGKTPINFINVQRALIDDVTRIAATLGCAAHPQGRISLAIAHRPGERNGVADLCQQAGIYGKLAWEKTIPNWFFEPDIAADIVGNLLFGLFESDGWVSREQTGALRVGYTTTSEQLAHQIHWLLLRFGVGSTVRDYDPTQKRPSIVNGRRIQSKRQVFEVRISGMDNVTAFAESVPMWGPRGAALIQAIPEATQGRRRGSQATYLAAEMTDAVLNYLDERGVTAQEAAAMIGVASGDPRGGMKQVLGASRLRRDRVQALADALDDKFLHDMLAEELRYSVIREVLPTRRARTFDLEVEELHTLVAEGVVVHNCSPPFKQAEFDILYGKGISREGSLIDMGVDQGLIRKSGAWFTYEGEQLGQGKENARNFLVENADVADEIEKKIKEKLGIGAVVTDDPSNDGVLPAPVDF
# GDH-TPI counter-1 – GDH-TPI coupling enzyme inhibitors, primary screen, artefact control for M. tuberculosis FBA inhibitor project, biochemical, absorbance, full deck; inhibition, % at 4.8 µM; hit rate 1.2% among 360,000; GDH-TPI coupled enzyme counterscreen, NADH absorbance; in the data active means inhibition above about 30%;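 further: 0% = DMSO wells and 100% = wells lacking the enzyme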
# Mtb betalactam – beta-lactam sensitization of Mtb H37Rv, H37Rv. M. tuberculosis H37Rv growth with meropenem, percent inhibition. inhibition, % at 25 µM. hit rate 0.27% among 330,000; call rule not given here;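 further: growth measured after seven days incubation then overnight dye step; 0% = bacteria only wells and 100% = bacteria with antibiotic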
# Mtb FBA inh conf – M. tuberculosis aldolase blockers, biochemical, fluorescence, strain H37Rv, confirmation. shares compounds with Mtb FBA inh. inhibition, % at 1 µM. AID 651616, 2012. purified M. tuberculosis FBA, fluorescence read-out. hit rate 78% among 5,600;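 further: 0% = vehicle wells and 100% = reference inhibitor wells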
# GDH-TPI counter-2 – GDH-TPI coupling enzyme inhibitors, artefact control for M. tuberculosis FBA inhibitor project, biochemical, fluorescence, high throughput; shares compounds with Mtb FBA inh; GDH-TPI coupled enzyme counterscreen; hit rate 81% among 5,600; inhibition, % at 1 µM; in the data active means inhibition above about 10%
# GDH-TPI dose – GDH-TPI coupling enzyme inhibitors, dose response, artefact control for M. tuberculosis FBA inhibitor project, biochemical, fluorescence, IC50; IC50, µM; AID 652145, 2013; GDH-TPI coupled enzyme assay, artifact counterscreen; hit rate 79% among 170; shares compounds with Mtb FBA inh; call rule not given here
# An asterisk follows results filed as active; . = no result given; + = active, no number. Unless noted, no stated cut-off is given here; in the data, active means inhibition above about 27%; inactive means the rest.
SMILES,Rv3671c protease,Mtb FBA inh,Mtb UGM inh,RecA splice inh,GDH-TPI counter-1,Mtb betalactam,Mtb FBA inh conf,GDH-TPI counter-2,others
CCCNC(=O)C1(C)CCN(C(=O)/C=C/c2ccccc2)C1 (centres undefined),.,1,.,.,2,.,.,.,
Cc1ccc(S(=O)(=O)Cc2cn3cccnc3n2)cc1,.,92*,.,7,1,.,50*,32*,
COc1ccc(-c2cc3cc(OC)c(OC)cc3cn2)cc1,-12,89*,-2,.,10,72,45*,33*,
CCCC(=O)Nc1ccc2oc(-c3cncc(Br)c3)nc2c1,5,40*,0,-4,0,13,172*,132*,
COc1ccc(NC(=O)CN(C)CC(=O)Nc2ccc(Cl)c(S(=O)(=O)N(C)C)c2)cc1,6,4,4,1,-8,2,.,.,
O=C1CCC(C(=O)OCc2nnc(-c3ccc(Cl)cc3)o2)=NN1,0,1,0,5,3,-3,.,.,
COc1ccc2oc(C(=O)OCC(=O)Nc3ccccc3OC)c(C)c2c1,3,16,2,-2,12,-2,.,.,
Cc1nn(-c2ccccc2)c(Cl)c1C(=O)OCC(=O)NCCc1ccccc1,.,-1,1,1,3,5,.,.,
CCN(CC)S(=O)(=O)c1ccc(C(=O)OCC(=O)Nc2ccc(-c3nc4ccc(C)cc4s3)cc2)cc1,-6,28*,-1,-2,18,-5,-2,-2,
Cc1ccc(C)c(N2CCN(C(=S)Nc3ccc4nc(N5CCOCC5)cc(C)c4c3)CC2)c1,15,27*,4,-1,9,1,89*,64*,
COc1ccc(Cl)cc1S(=O)(=O)NC(C)C(=O)NCc1ccc2c(c1)OCO2 (centres undefined),6,2,-1,0,13,-5,.,.,
C#CC1(NC(=S)Nc2cccc(OC)c2)CCCCC1,.,2,.,.,-10,.,.,.,
Cc1ccc(-c2nc3ncccn3c2NC(=O)C2CC2)cc1,0,63*,-3,-3,7,0,36*,10*,
O=C(Nc1nccs1)c1ccccc1N=Cc1ccccc1,1,87*,2,-7,11,0,-2,4,
Cc1ccc(O)c(C=Nc2ccc3[nH]ncc3c2)c1,-3,42*,-2,2,-4,2,118*,83*,
CNC(=O)c1ccc(-c2ccc(F)cc2)s1,-7,41*,-3,-3,6,-5,115*,95*,
Cc1oc2c(CN3CCOCC3)c(O)ccc2c(=O)c1-c1ccc(Br)cc1,8,68*,-1,1,10,-7,4,-4,
CCCCN(C)C(=O)c1cc2cc3cc(OC)ccc3nc2o1,1,74*,1,-2,9,56,166*,127*,
O=C(Nc1cccc(-c2nc3ncccc3o2)c1)c1ccccc1,-1,0,-3,1,-8,43,.,.,
CCCCc1cc(=O)oc2c(C)c(OCc3nn[nH]n3)ccc12,-10,28*,-3,-1,12,-7,59*,43*,
Cc1ccc(C(=O)CCc2ccc(N)cc2)cc1,-4,1,2,-1,5,6,.,.,
COc1ccc(CNC(=O)c2c(-c3c(F)cccc3Cl)noc2C)cc1,-7,-2,1,-1,-3,3,.,.,
COc1ccc(S(=O)(=O)NCC(=O)N(CC(=O)NCC2CCCO2)Cc2ccc(F)cc2)cc1 (centres undefined),-6,-2,4,-2,3,-4,.,.,
O=C(Cn1cc(COc2ccc(-n3cccc3)cc2)nn1)NS(=O)(=O)c1ccccc1C(F)(F)F,.,-3,.,.,-4,.,.,.,
CCNC(=O)/C(C#N)=C/c1c(N2CCN(Cc3ccc4c(c3)OCO4)CC2)nc2c(C)cccn2c1=O,-7,5,-2,-7,6,-6,.,.,
SMILES,Rv3671c protease,Mtb FBA inh,Mtb UGM inh,RecA splice inh,GDH-TPI counter-1,Mtb betalactam,Mtb FBA inh conf,GDH-TPI counter-2,others
O=[N+]([O-])c1ccc(/C=C/C2=NN(c3ccccc3)C(c3ccco3)C2)o1 (centres undefined),.,-2,.,0,-3,.,.,.,
COC(=O)c1ccccc1COc1cccn2c(N(C)C(=O)CCC3CCCC3)c(C)nc12,.,-2,.,.,3,.,.,.,
CCCCc1cc(=O)oc2cc(C)cc(OCC(=O)NCc3ccncc3)c12,-10,81*,0,-3,7,-9,139*,108*,
COCC(=O)Nc1nc2n(n1)C(c1ccccc1)CC(c1ccc(OC)cc1)N2 (centres undefined),5,54*,1,-150,6,-14,50*,31*,
CCN1CCSc2ccc(C(=O)NCc3cccc(Br)c3)cc21,8,40*,1,-15,6,-4,107*,82*,
Cc1ccc2nc3c(c(N)c2c1)CCN3c1ccccc1,-7,29*,-1,-1,15,-5,+,+,
S=c1[nH]c(-c2ccccc2)cn1/N=C/c1cccc2ccccc12,20,33*,-4,6,3,88,15,-3,GDH-TPI dose=>10
CCOC(=O)c1[nH]c2ccc(OCC)cc2c1NC(=O)CN1CCC2(CC1)OCCO2,-3,69*,1,0,16,-9,+,+,
CCNC(=O)c1c(O)c2ccccc2[nH]c1=O,-1,48*,-2,-182,2,15,180*,141*,
O=C(Oc1cccc(N2C(=O)CCC2=O)c1)C1CC(=O)N(c2ccc(F)cc2)C1 (centres undefined),0,2,-4,11,-11,6,.,.,
Cc1ccc(N(Cc2ccccc2)C(=O)CSC(C)C(=O)Nc2cc(C)on2)cc1 (centres undefined),.,0,.,.,14,.,.,.,
COc1ccc(CNc2ncnc3c2[nH]c2ccccc23)cc1,-1,17,0,6,10,5,.,.,
COc1cc2cc(C(=O)O)[nH]c2c(OC)c1OC,-3,35*,0,1,-12,2,112*,74*,
COc1ccc(C(C)=O)cc1Cn1c(C)c(C(=O)NCCC#N)sc1=O,.,2,.,.,7,.,.,.,
